Assay results as given in PubChem BioAssay (EPA / NIEHS).
Results filed as inconclusive are left out. The source made the active and inactive calls. The calls were made as follows, unless noted: active = hit-call score of the fitted dose curve at least 0.9, where 1 is the maximum; inconclusive = response in the unintended direction; inactive = score below 0.9.

Assays:
[1] = molecular target: mouse Estrogen Receptor alpha (Era), Esr1 (gene 13982) (UniProt P19785); assay: NVS_NR_mERa: NovaScreen (NVS) Nuclear Receptor Binding Assay for mouse Estrogen Receptor alpha (Era) (AID 2283378);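 also: hit means loss of bound radioligand signal relative to DMSO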
Sequence of mouse Estrogen Receptor alpha (Era), Esr1 (gene 13982) (P19785 whole entry, looked up): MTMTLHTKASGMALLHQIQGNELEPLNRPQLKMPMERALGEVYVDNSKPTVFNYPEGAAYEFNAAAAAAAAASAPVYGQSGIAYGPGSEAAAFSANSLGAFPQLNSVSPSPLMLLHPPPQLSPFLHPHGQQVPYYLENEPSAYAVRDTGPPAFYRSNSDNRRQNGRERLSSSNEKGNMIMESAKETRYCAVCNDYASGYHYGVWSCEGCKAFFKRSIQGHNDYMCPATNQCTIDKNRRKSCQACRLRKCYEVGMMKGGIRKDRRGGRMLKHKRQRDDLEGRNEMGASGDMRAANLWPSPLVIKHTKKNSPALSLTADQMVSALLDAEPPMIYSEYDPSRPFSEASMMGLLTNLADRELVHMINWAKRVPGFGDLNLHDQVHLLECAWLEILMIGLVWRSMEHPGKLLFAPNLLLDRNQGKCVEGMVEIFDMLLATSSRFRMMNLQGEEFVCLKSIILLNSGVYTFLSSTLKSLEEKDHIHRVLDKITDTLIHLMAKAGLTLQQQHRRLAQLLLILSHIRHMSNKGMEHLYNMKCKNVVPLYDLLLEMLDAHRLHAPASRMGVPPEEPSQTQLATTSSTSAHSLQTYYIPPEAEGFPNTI
Method in brief: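 Filter radiodetection of radioligand displacement from extracted receptor protein, measured 18 h post-dose. Single 25 uM concentration in duplicate initially, with concentration-series follow-up. Binding loss fitted relative to DMSO.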

[2] = molecular target: Estrogen receptor beta (Homo sapiens) (UniProt Q92731); assay: OT_ER_ERbERb_1440: Odyssey Thera (OT) 24-hour HEK293T Protein-Complementation Assay for Estrogen Receptor-beta/-beta Homodimer (AID 2283380);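 also: fluorescence gain from ER beta LBD homodimer complementation read by laser scanning cytometry; scored as signal increase over DMSO baseline for both agonists and antagonists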
Sequence of Estrogen receptor beta (Homo sapiens) (Q92731 whole entry, looked up, the tested form may be a part): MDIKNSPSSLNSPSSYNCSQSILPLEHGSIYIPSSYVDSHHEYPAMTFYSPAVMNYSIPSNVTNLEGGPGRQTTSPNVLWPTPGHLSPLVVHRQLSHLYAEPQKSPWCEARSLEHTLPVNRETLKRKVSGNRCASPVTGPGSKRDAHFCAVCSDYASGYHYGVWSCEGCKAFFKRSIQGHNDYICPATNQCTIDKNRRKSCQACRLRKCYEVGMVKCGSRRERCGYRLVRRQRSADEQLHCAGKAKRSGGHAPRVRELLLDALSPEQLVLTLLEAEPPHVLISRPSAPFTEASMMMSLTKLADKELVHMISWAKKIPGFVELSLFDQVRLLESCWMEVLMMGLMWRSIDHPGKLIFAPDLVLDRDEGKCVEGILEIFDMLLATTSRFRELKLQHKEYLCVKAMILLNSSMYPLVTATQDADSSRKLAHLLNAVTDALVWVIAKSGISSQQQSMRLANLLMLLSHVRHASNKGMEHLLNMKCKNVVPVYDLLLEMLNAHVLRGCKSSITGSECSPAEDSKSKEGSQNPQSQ
Method in brief: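 Fluorescence increase, nuclear for agonists or whole-cell for antagonists, relative to DMSO vehicle, quantified by laser scanning cytometer after fixation and Draq5 staining. Readout from 24 h treatment of HEK293T cells carrying complementation-paired ER beta LBD (aa 310-547).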

[3] = molecular target: Estrogen receptor (Homo sapiens) (UniProt P03372); assay: OT_ERa_GFPERaERE_0480: Odyssey Thera (OT) 8-hour HeLa Transcription Induction Assay for Estrogen Receptor (AID 2283381; active = hit-call score of the fitted dose curve at least 0.9, where 1 is the maximum; inactive = score below 0.9)
Sequence of Estrogen receptor (Homo sapiens) (P03372 whole entry, looked up): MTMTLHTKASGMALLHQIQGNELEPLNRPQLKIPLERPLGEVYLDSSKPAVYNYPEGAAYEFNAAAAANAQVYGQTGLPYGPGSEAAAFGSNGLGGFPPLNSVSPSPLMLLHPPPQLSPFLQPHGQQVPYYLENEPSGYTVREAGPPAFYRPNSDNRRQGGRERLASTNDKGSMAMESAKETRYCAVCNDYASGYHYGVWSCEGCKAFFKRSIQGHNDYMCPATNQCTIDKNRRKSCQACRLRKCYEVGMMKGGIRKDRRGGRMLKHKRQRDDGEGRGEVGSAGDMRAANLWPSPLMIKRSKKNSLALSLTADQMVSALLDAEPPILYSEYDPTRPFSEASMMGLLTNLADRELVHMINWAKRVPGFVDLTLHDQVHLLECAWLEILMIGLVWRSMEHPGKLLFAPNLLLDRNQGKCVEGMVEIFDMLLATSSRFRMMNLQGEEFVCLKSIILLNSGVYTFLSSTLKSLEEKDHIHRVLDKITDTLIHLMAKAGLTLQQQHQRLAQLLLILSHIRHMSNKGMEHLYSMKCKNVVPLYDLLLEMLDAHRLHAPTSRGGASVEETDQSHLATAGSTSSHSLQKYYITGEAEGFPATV
Method in brief: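 Cells (HeLa) receive compound; after 8 h, reporter fluorescence is imaged and quantified by high-content analysis. Gain-of-signal relative to DMSO gives the endpoint.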

[4] = molecular target: Estrogen receptor (Homo sapiens) (UniProt P03372); assay: OT_ERa_GFPERaERE_0120: Odyssey Thera (OT) 2-hour HeLa Transcription Induction Assay for Estrogen Receptor (AID 2283382)
Method in brief: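 Measures ESR1 pathway reporter gain-of-signal in HeLa cells after a 2-hour treatment, detected as fluorescent protein induction by microscopy, DMSO as baseline.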

[5] = molecular target: Retinoic acid receptor RXR-alpha (Homo sapiens) (UniProt P19793); assay: OT_NURR1_NURR1RXRa_0480: Odyssey Thera (OT) 8-hour HEK293T Protein Complementation Assay for Nurr1/retinoid X receptor (RXR) (AID 2283385)
Sequence of Retinoic acid receptor RXR-alpha (Homo sapiens) (P19793 whole entry, looked up, the tested form may be a part): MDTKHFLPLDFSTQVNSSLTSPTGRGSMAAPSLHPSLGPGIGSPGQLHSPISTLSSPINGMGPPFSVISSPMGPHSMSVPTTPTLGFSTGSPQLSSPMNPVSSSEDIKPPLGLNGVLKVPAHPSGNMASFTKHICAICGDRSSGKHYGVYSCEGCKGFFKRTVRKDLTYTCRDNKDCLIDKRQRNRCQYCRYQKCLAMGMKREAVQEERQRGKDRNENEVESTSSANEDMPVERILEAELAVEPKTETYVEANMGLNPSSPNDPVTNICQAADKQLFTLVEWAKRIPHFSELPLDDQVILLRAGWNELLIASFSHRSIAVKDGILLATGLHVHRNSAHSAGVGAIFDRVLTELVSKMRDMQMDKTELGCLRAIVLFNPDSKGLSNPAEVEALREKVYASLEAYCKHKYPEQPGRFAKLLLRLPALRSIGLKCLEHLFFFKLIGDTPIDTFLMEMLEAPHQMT
Method in brief: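 Compounds are applied to HEK293T cells carrying Nurr1 and RXRα linked to reporter fragments. After 8 h, fluorescence intensity reports heterodimer formation, with DMSO as baseline.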

[6] = molecular target: Retinoic acid receptor RXR-alpha (Homo sapiens) (UniProt P19793); assay: OT_NURR1_NURR1RXRa_1440: Odyssey Thera (OT) 24-hour HEK293T Protein Complementation Assay for Nurr1/retinoid X receptor (RXR) (AID 2283386)
Method in brief: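 Measured as fluorescence from a reconstituted split reporter, this 24 h HEK293T complementation assay scores compound-induced gain of Nurr1/RXRα association relative to DMSO.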

[7] = molecular target: Peroxisome proliferator-activated receptor gamma (Homo sapiens) (UniProt P37231); assay: OT_PPARg_PPARgSRC1_0480: Odyssey Thera (OT) 8-hour Protein-Complementation Assay for Peroxisome Proliferator-activated Receptor Gamma / SRC-1 Co-activator (AID 2283387);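 also: nuclear to cytoplasmic split Venus YFP fluorescence ratio reporting PPARg SRC-1 interaction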
Sequence of Peroxisome proliferator-activated receptor gamma (Homo sapiens) (P37231 whole entry, looked up, the tested form may be a part): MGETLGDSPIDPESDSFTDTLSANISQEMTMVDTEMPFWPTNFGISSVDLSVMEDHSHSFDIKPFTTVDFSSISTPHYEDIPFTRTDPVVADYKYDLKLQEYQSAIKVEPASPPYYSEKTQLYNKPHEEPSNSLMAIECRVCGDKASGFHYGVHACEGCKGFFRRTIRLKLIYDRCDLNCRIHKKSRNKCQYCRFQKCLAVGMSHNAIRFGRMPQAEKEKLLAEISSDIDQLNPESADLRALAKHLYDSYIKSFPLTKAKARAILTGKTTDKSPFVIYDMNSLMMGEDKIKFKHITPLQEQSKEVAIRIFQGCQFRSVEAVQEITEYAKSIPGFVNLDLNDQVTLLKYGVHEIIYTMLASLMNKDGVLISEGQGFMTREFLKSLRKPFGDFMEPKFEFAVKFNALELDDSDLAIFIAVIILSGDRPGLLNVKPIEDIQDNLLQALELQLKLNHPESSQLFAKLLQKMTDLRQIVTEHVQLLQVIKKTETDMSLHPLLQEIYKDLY
Method in brief: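 Protein-fragment complementation of split Venus YFP reports PPARg/SRC-1 interaction in HEK293T (transfected 48 h before treatment), exposed 8 h. Readout: N/C fluorescence ratio at 488 nm from imaging, Draq5 for segmentation, positive fit relative to DMSO.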

[8] = molecular target: Peroxisome proliferator-activated receptor gamma (Homo sapiens) (UniProt P37231); assay: OT_PPARg_PPARgSRC1_1440: Odyssey Thera (OT) 24-hour Protein-Complementation Assay for Peroxisome Proliferator-activated Receptor Gamma/ SRC-1 Co-activator (AID 2283388);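 also: nuclear to cytoplasmic ratio of reconstituted Venus YFP fluorescence in fixed imaged cells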
Method in brief: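 Readout is the 488 nm N/C fluorescence ratio from fixed, Draq5-stained HEK293T cells after 24 h compound exposure. Cells carried transiently transfected PPARg and SRC-1 fused to Venus fragments, transfected 48 h before treatment.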

[9] = molecular target: Bile acid receptor (Homo sapiens) (UniProt Q96RI1); assay: OT_FXR_FXRSRC1_0480: Odyssey Thera (OT) 8-hour HEK293T Protein-Complementation Assay for Farnesoid X receptor/SRC-1 Co-activator (AID 2283383)
Sequence of Bile acid receptor (Homo sapiens) (Q96RI1 whole entry, looked up, the tested form may be a part): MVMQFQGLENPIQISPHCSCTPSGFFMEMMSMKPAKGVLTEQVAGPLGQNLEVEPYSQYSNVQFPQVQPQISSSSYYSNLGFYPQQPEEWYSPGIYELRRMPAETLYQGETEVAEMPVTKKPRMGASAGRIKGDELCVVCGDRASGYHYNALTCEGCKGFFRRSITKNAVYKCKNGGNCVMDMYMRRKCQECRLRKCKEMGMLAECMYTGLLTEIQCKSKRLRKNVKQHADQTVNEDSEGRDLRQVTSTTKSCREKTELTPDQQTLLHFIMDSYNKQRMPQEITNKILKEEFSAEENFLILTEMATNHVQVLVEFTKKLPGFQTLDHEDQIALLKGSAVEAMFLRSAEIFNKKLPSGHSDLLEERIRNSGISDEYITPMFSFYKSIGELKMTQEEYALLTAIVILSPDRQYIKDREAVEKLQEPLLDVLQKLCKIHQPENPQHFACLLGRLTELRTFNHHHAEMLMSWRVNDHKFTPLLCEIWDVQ
Method in brief: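 Co-activator recruitment to FXR was measured in living HEK293T cells, where interaction of the two fused partners restored an active fluorescent reporter. Signal gain after 8 h treatment was referenced to DMSO.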

[10] = CEETOX_H295R_11DCORT: CeeTox H295R High-throughput Steroidogenesis Assay for 11-Deoxycortisol (11DCORT) (AID 2283432; active = hit-call score of the fitted dose curve at least 0.9, where 1 is the maximum; inactive = score below 0.9;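 as to AC50: 11-deoxycortisol secreted into the medium measured by LC-MS/MS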); conditions: actives raise or lower the signal
Method in brief: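 Human adrenal H295R cells were prestimulated with 10 uM forskolin for 48 h, then exposed to test chemical (0.1% DMSO final) for 48 h. Medium 11-deoxycortisol was quantified by MTBE extraction and HPLC-MS/MS; bidirectional fitting relative to DMSO.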

[11] = CEETOX_H295R_OHPREG: CeeTox H295R High-throughput Steroidogenesis Assay for OH-Pregnenolone (OHPREG) (AID 2283434; active = hit-call score of the fitted dose curve at least 0.9, where 1 is the maximum; inactive = score below 0.9); conditions: actives raise or lower the signal
Method in brief: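 Hormone levels in spent medium were measured by tandem mass spectrometry following liquid-liquid extraction. Cells (H295R) had been forskolin-stimulated (10 uM, 48 h) before a 48 h chemical exposure at 0.1% DMSO, with activity fitted in both directions against DMSO.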

[12] = CEETOX_H295R_OHPROG: CeeTox H295R High-throughput Steroidogenesis Assay for OH-Progesterone (OHPROG) (AID 2283435; active = hit-call score of the fitted dose curve at least 0.9, where 1 is the maximum; inactive = score below 0.9;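 as to AC50: 17alpha-hydroxyprogesterone secreted into medium measured by HPLC-MS/MS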); conditions: actives raise or lower the signal
Method in brief: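 Secreted 17alpha-hydroxyprogesterone is read by tandem MS from media of forskolin-primed H295R cells dosed with chemical for 48 h. Activity is fitted in both directions against DMSO baseline; cytotoxic concentrations are re-tested diluted.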

[13] = CEETOX_H295R_ANDR: CeeTox H295R High-throughput Steroidogenesis Assay for Androstenedione (ANDR) (AID 2283436; active = hit-call score of the fitted dose curve at least 0.9, where 1 is the maximum; inactive = score below 0.9); conditions: actives raise or lower the signal
Method in brief: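 Read-out is androstenedione secreted into medium, measured by tandem mass spectrometry after liquid-liquid extraction. Cells were H295R, dosed for 48 h per modified OECD 456; activity fitted in both directions relative to DMSO.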

Measured: AC50

CCCCCCCCOC(=O)c1ccc(O)cc1
active: [1] 1.72 µM | [2] 5.35 µM | [3] 3.7 µM | [4] 3.43 µM | [5] 74.7 µM | [6] 92.8 µM

CC12CCC(C1)C(C)(C)C2O (stereo not given)
inactive: [1] | [2] | [3] | [4] | [5] | [7] | [8]

O=S1(=O)CC(Cl)(Cl)C(Cl)(Cl)C1
inactive: [1]

CCCO
inactive: [2] | [3] | [4] | [5] | [7] | [8]

C=CCCCCCCCCC(=O)OCC
inactive: [2] | [3] | [4] | [5] | [7] | [8]

CCC(C)COC(=O)CC(C)C (stereo not given)
inactive: [2] | [3] | [4] | [5] | [6] | [7] | [8]

CCCC1CCC(=O)CC1
inactive: [2] | [3] | [4] | [5] | [6] | [7] | [8]

OC[C@H]1O[C@@H](O[C@H]2[C@H](O)[C@@H](O)[C@H](O)O[C@@H]2CO)[C@H](O)[C@@H](O)[C@H]1O
inactive: [2] | [3] | [4] | [9] | [7] | [8]

CC1COC(=O)O1 (stereo not given)
inactive: [2] | [3] | [4] | [9] | [5] | [7] | [8]

CC(C)(CO)CO
inactive: [2] | [3] | [4] | [5] | [6]

c1ccc(Cc2ccccc2)cc1
inactive: [2] | [3] | [5] | [8]
active: [4] 7.03 µM

CCO[Si](CC)(OCC)OCC
inactive: [2] | [3] | [4] | [5]

CCC(C)C1CCCCC1=O (stereo not given)
inactive: [2] | [3] | [4] | [5] | [6] | [7] | [8]

CCC(=O)OC(C)(C)C1CC=C(C)CC1 (stereo not given)
inactive: [2] | [3] | [4] | [7] | [8]
active: [9] 83.9 µM

CC(=O)OC(C)(C)C
inactive: [2] | [3] | [4] | [5] | [8]

CCCCC/C=C\C=C\C(=O)OCC
inactive: [4] | [5] | [7] | [8]
active: [2] 12.5 µM | [3] 95.6 µM

CC(=O)c1ccc2ccccc2c1
active: [12] 50 µM
not listed: [1] | [5] | [6] | [13]
inactive: all other assays above

CCCCCCCCCCOC(=O)c1ccccc1C(=O)OCCCCCCCC
inactive: [2] | [3] | [4] | [6] | [7] | [8]

CCCCOCCOCCO
inactive: [2] | [3] | [4] | [6] | [7] | [8]

c1ccc(OCCOc2ccccc2)cc1
active: [12] 36.9 µM
not listed: [1] | [6] | [9] | [13]
inactive: all other assays above

CCCc1ccc(N)cc1
inactive: [2] | [3] | [4] | [5] | [6] | [7] | [8]

CCCCN(CCCC)CCCCCCN(CCCC)CCCC
inactive: [2] | [3] | [4] | [5] | [7] | [8]

CC(=O)OC/C=C(C)/C=C/C=C(C)/C=C/C1=C(C)CCCC1(C)C
active: [5] 27.5 µM
inactive: [2] | [3] | [4] | [7] | [8]

CCCCC(CC)COCCO (stereo not given)
inactive: [2] | [3] | [4] | [5] | [7] | [8]

COC(=O)c1ccc(C(=O)OC)cc1
inactive: [2] | [3] | [4] | [5] | [6] | [7] | [8]

CC(=O)c1ccc(O)cc1
inactive: [2] | [3] | [4] | [5] | [6] | [7] | [8]

COc1ccc2[nH]cc(CCNC(C)=O)c2c1
active: [10] 44.5 µM | [12] 3.07 µM
not listed: [1] | [5] | [6] | [13]
inactive: all other assays above

CN(C)C
inactive: [2] | [3] | [4] | [5] | [7] | [8]

CC(=O)C1=C(C)[C@@H]2C[C@@]3(C1)[C@H](C)CC[C@H]3C2(C)C
active: [2] 12.7 µM | [9] 37.2 µM | [5] 72.4 µM
inactive: [3] | [4] | [7] | [8] | [11] | [12]

c1ccc2scnc2c1
inactive: [2] | [3] | [4] | [5] | [7] | [8]

CC(C)C(=O)c1ccccc1
inactive: [2] | [3] | [4] | [5] | [7] | [8]

CCCCOCCOCCOCCO
inactive: [2] | [3] | [4] | [5] | [7] | [8]

CCCCCCCC(=O)N(C)C
inactive: [2] | [3] | [4] | [5] | [7] | [8]

O=Cc1ccccc1O
inactive: [3] | [4] | [7] | [8]

C=CC(C)CCCC(C)(C)O (stereo not given)
inactive: [2] | [3] | [4] | [7] | [8]

CC(O)CNCC(C)O (stereo not given)
active: [3] 29.8 µM
inactive: [4] | [7] | [8]

OCC=Cc1ccccc1
not listed: [1] | [5] | [9] | [10] | [13]
inactive: all other assays above

CC(=O)OC(C)(C)C1CC=C(C)CC1 (stereo not given)
inactive: [3] | [4] | [7] | [8]

CC(=N[Si](C)(C)C)O[Si](C)(C)C
inactive: [10] | [11] | [12] | [13]

c1coc(CNc2ncnc3nc[nH]c23)c1
inactive: [3] | [4] | [7] | [8] | [10] | [11] | [12]

CC(=O)N(C)C
inactive: [3] | [4] | [7] | [8]

[Na+]
inactive: [2] | [3] | [4] | [6] | [7] | [8]

O=c1cc(-c2ccc(O)cc2)oc2cc(O)cc(O)c12
inactive: [7] | [8]
active: [10] 8.73 µM

O=C(OCc1ccccc1)c1ccccc1O
active: [2] 49.7 µM | [12] 50 µM
inactive: [3] | [4] | [10] | [11]

CC1=CCC(C(C)C)=CC1
inactive: [3] | [4] | [5]

NC(N)=S
inactive: [3] | [4] | [5] | [6] | [7] | [8]

NCCN1CCNCC1
inactive: [2] | [3] | [4] | [8]

CC(CCO)CC(C)(C)C (stereo not given)
inactive: [3] | [4] | [7] | [8]
active: [2] 39 µM

C1=COCCC1
inactive: [3] | [4] | [9] | [5] | [7] | [8]

CN(C)C(=O)Nc1ccccc1
inactive: [2] | [3] | [4] | [7] | [8]

CCCC[N+](C)(CCCC)CCCC
inactive: [2] | [7] | [8]

CCCCCCCCOC(C)=O
inactive: [3] | [4] | [5] | [6] | [7] | [8]

O=C(O)C1=NN(c2ccc(S(=O)(=O)O)cc2)C(=O)C1
inactive: [3] | [4] | [5] | [7] | [8]

CC=CC(=O)C1=C(C)C=CCC1(C)C
inactive: [10] | [11] | [12] | [13]

CCCC(O)C(CC)CO (stereo not given)
inactive: [2] | [3] | [4] | [6] | [7] | [8]

CCCCCC1C(=O)CCC1CC(=O)OC (stereo not given)
inactive: [3] | [4] | [5] | [7] | [8]

COc1ccc(OC)cc1
inactive: [3] | [4] | [5] | [6] | [7] | [8]

C=CC(O)CCCCC (stereo not given)
inactive: [5] | [7] | [8]

CC(C)N(c1ccccc1)C(C)C
inactive: [2] | [3] | [4] | [7] | [8]

OC[C@@H](O)[C@H](O)[C@@H](O)[C@@H](O)CO
inactive: [3] | [4] | [5] | [6] | [7] | [8]

Cc1cccc(C)c1
inactive: [3] | [4] | [6] | [7] | [8]

CC(C)(C)c1cccc(O)c1
not listed: [1] | [2] | [6] | [9]
inactive: all other assays above
